PubChem BioAssay AID892 (National Center for Advancing Translational Sciences (NCATS), 2007)
The campaign covered roughly 75,000 compounds. About 20 (0.03%) were called active. Calls come from the whole dose curve; as a rule, active = well fitted inhibition curve with a large enough effect; inconclusive = small, poorly fitted or top-dose-only effect; inactive = no such curve, though single readings can be large or run the other way. Only a sample is shown. Square brackets hold non-standard residues; d marks the D form. Peptide text beside a SMILES is read from it. ξ: configuration not given here. ξV = CC(C)C(N)C(=O)O

Target: Breast cancer type 1 susceptibility protein (Homo sapiens) (UniProt P38398)
Assay: qHTS Assay for Inhibitors of BRCT-Phosphoprotein Interaction (Red Fluorophore)
Settings: BRCT-phosphopeptide binding, red fluorescence polarization; series mostly up to 76.9 µM; activity change, negative = inhibition: at the top concentration
Experimental: NIH Molecular Libraries Screening Centers Network [MLSCN]
NIH Chemical Genomics Center [NCGC]
PI Name: Natarajan, Amarnath; University of Texas
A complex of BRCT (C-terminal portion of BRCA1, MW ~35 kDa, His-tagged) and fluorescently labeled pBACH1 phosphorylated 10 aa peptide fragment of BACH1, a helicase implicated in DNA repair, is incubated with library members. Inhibitors of BRCT-pBACH1 binding are detected by a decrease in the fluorescence polarization (FP) of the fluorophore. In order to minimize the effect of fluorescence artifacts and to increase the overall robustness of the screen, the compound library members were incubated in separate reactions with rhodamine-labeled probe-protein complexes. Protein and labeled probes were supplied by Dr. Amarnath Natarajan, Department of Pharmacology and Toxicology, University of Texas Medical Branch Galveston, TX.
Assay Buffer: 16mM Na2HPO4, 4 mM NaH2PO4, 150 mM NaCl, 1 mM EDTA, 1 mM DTT, 0.02% NaN3, and 0.01% Tween 20 at pH 7.3.
Assay Controls: 100 nM TAMRA labeled decapeptide dispensed into columns 3 and 4 to generate negative control (full inhibition of
binding, -100 % activity). 100 nM labeled decapeptide/100 nM protein in columns 1, 2, 5 - 48. Titration of unlabeled decapeptide control (from 10 mM, then 1:2 dilution in duplicate) pin-transferred to column 2, rows 1 to 16. Column 1 is neutral.
Three uL of reagents were dispensed to 1536-well Greiner black solid-bottom plates. Compounds and controls (23 nL) were transferred via Kalypsys PinTool. The plates were incubated for 12 min at room temperature, and then read on ViewLux (Perkin-Elmer) High-throughput CCD imager using BODIPY for the rhodamine-labeled decapeptide probe polarization filter sets. During dispense, reagent bottles were kept submerged into 4 deg C water bath and all liquid lines were covered with aluminum foil to minimize probe and protein degradation. All screening operations were performed on a Kalypsys robotic system (Kalypsys, Inc., San Diego, CA) containing one RX-130 and two RX-90 anthropomorphic robotic arms. The timing and order of assay plates passing through the screening system were adjusted such that each compound library plate was assayed against the fluorescein- and rhodamine-labeled assay systems at immediately adjacent time points.
% is set by controls: 0 for no effect and ±100 for the full control effect.

Breast cancer type 1 susceptibility protein (Homo sapiens), sequence (P38398 whole entry, looked up): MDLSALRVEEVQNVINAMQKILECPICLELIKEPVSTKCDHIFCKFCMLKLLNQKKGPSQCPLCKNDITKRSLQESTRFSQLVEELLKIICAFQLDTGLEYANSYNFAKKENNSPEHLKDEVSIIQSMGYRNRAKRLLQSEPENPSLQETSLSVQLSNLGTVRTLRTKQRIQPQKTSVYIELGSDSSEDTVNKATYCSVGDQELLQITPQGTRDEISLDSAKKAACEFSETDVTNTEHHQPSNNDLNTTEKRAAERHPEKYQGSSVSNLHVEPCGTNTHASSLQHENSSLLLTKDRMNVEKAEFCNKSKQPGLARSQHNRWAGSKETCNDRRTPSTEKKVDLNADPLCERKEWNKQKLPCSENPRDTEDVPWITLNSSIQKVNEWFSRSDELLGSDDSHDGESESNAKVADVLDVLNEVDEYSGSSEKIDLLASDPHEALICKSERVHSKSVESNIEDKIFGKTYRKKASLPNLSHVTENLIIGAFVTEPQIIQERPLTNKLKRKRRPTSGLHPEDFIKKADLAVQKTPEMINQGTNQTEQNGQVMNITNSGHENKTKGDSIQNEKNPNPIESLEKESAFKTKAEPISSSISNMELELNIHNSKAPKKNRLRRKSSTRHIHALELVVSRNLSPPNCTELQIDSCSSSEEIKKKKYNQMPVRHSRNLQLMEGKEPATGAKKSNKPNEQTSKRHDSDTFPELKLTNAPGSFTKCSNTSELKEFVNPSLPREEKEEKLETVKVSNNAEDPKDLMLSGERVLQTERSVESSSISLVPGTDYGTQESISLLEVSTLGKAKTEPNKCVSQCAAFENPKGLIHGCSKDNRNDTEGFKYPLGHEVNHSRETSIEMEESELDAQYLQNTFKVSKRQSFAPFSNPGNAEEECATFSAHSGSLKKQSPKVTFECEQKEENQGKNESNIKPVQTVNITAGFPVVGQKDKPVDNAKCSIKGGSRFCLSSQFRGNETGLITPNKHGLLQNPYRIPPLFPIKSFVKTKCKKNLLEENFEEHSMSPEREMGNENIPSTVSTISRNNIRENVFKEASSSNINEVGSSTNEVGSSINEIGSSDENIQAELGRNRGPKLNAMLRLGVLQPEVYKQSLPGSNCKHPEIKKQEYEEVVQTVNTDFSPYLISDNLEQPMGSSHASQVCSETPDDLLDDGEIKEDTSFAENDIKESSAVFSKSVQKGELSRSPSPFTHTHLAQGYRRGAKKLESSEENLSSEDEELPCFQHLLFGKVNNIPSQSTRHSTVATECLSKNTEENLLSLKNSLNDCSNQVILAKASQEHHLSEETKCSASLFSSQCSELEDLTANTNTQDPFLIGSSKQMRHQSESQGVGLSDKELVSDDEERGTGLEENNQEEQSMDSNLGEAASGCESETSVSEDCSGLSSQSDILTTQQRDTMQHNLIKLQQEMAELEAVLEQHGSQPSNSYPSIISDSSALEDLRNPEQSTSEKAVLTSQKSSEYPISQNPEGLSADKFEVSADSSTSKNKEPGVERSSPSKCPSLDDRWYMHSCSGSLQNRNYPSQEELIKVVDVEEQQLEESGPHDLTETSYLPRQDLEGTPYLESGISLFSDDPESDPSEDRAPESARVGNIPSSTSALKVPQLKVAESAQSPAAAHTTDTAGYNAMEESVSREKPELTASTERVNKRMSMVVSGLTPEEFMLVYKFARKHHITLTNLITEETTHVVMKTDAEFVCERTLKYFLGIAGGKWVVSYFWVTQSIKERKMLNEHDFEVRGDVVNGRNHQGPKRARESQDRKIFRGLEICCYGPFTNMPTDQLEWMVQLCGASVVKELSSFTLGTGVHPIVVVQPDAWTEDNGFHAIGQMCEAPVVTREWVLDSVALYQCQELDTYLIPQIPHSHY

Activity change, negative = inhibition, inactive:
CCS(=O)(=O)N1CCN(C(=O)c2cccs2)CC1 -0.859%
Cc1nc2cnc(Nc3ccccc3)nc2n(Cc2ccc(F)cc2)c1=O 2.61%
CCCCC[C@H](O)CCCC(=O)O 1.58%
COc1ccc(-c2cc(C(F)(F)F)nc(SCCC(=O)NCc3ccco3)n2)cc1 -0.281%
CCn1cc(C(=O)NCC2COc3ccccc3O2)c2cc(OC)c(OC)cc2c1=O (stereo not given) -0.433%
CC(=O)NC(C(=O)NCC(N)=O)C(C)C (stereo not given) (Ac-[ξV]-Gly-NH2) 0.622%
CN1CCCC1CCO[C@@](C)(c1ccccc1)c1ccc(Cl)cc1 (stereo not given in full) 1.2%
Nc1ccccc1N 0.594%
COC(=O)[C@@H]1C[C@H]2CC[C@H](O)C[C@H]2N1Cc1ccc(N2CCN(C)CC2)cc1 -0.952%
O=C(O)c1cccc(S(=O)(=O)NCCO)c1 1.54% [at 15.4 µM]
CCCN1[C@H](C(=O)OC)C[C@@]2(O)[C@@H](O)[C@@H](O)[C@@H](O)C[C@@H]12 0.469%
CCOC(=O)c1sc(NC(=S)n2cc(C)cn2)c(C(=O)OCC)c1C -1.09%
CCc1nc(C)cn1S(=O)(=O)c1cc(OC)c(C)cc1C 0.696%
COc1ccc(CN2C(=O)CN=C2Nc2ccc(C)cc2C)cc1 0.673%
COc1ccc2c(c1OC)C(=O)N(c1ncn[nH]1)C2 -2.61%
C=CCn1c(COc2ccccc2)nnc1SCC(=O)NCC(=O)OCC 0.0764%
Clc1ccc(C2[C@H]3CN(CC4CCCCC4)[C@H](c4ccccc4)C34CC2(c2cccnc2)C4)cn1 (stereo not given in full) 0.586%
COCC(=O)N1CCC2(CCCN(c3ccccc3)C2)CC1 -0.355%
Cc1cccc(Cn2c(SCCO)nc3c2c(=O)n(C)c(=O)n3C)c1 -1.18%
CS(=O)(=O)N(CC(=O)N1CCOCC1)c1ccc2c3c(cccc13)CC2 0.749%
Cc1cc(C)nc(SCc2nnc(SCC(=O)Nc3ncc(C)s3)n2Cc2ccco2)n1 -0.299%
CCOc1ccc(CNC(=O)C2CC(=O)N(C3CCCC3)C2)cc1OC (stereo not given) 1.07%
O=C(Nc1cccc(F)c1)c1ccc(S(=O)(=O)N2CCCC2)cc1 1.38%
COc1ccc(-c2cc(C(F)(F)F)n3nc(C(=O)N4CCOCC4)c(Cl)c3n2)cc1 -0.981%
O=C(OCC(O)C(O)COC(=O)c1ccccc1)c1ccccc1 (stereo not given) -0.448%
O=C(c1cnn2ccccc12)N1CCc2ccccc21 -0.328%
CCCNS(=O)(=O)c1ccc2c(c1)CCCN2C(C)=O 0.548%
CC1Cc2ccccc2N1C(=O)Cn1cnc2ccccc2c1=O (stereo not given) 0.0211%
COC(=O)COc1ccc(S(=O)(=O)Nc2ccc(NC(C)=O)cc2)cc1 -0.143%
O=C1CCC(C(=O)Nc2ccc(OC(F)F)cc2)N1 (stereo not given) -0.0225%
CCOC(=O)N1CCN(C(=O)c2cc3c(-c4ccc(Cl)cc4)nn(C)c3s2)CC1 0.778%
O=C1c2cccnc2C(=O)N1Cc1cccs1 0.534%
Nc1nc(N)c2[nH]c(CNc3ccc(C(=O)O)cc3)nc2n1 1.19% [at 15.4 µM]
O=C(O)[C@@H]1[C@@H](C(=O)O)[C@]23C[C@@]2(C(=O)O)[C@]2(C(=O)O)CCC3=C3CCCC312 1.09% [at 15.4 µM]
CC(=O)Nc1ccc(S(=O)(=O)N2CCN(CCCOc3cc(C)ccc3C)CC2)cc1 -0.555%
O=C(CSc1nc2[nH]ncc2c(=O)n1-c1ccccc1)N1CCCc2ccccc21 12.7%
CC(C)CNC(=O)C1CCCN(S(=O)(=O)c2ccc(-n3cnnn3)cc2)C1 (stereo not given) 1.01%
Cn1c(N)c(C(=O)COC(=O)c2cc(C(F)(F)F)nc3c(C(F)(F)F)cccc23)c(=O)n(C)c1=O -2.05%
CCCC1CC(C)(C(=O)Cn2[nH]c(=O)ccc2=O)OC1=O (stereo not given) -1.89%
C[C@@H]1O[C@@H](OC[C@H]2O[C@@H](Oc3c(-c4cccc(O)c4O)oc4cc(O)cc(O)c4c3=O)[C@H](O)[C@@H](O)[C@@H]2O)[C@H](O)[C@H](O)[C@H]1O 0.502%
CCOC(=O)C1CCCCN1Cc1ccc(OC)c(OC)c1OC (stereo not given) -0.0383%
O=C(Nc1c(-c2ccccc2)nc2c(Br)cc(Br)cn12)c1ccco1 -1.98%
Cc1ccc(S(=O)(=O)N2CCN(C(=O)CCC(=O)NC3CCCc4ccccc43)CC2)cc1 (stereo not given) 1.14%
C[C@@H]1C[C@H]2[C@@H]3C[C@H](F)C4=CC(=O)C=C[C@@]4(C)[C@]3(F)[C@H](O)C[C@]2(C)[C@@]1(O)C(=O)CO -0.634% [at 34.4 µM]
Cc1oc(CC(C)C)c(CN2CCCC2)c1C(=O)O -0.0692%
Fc1ccc(OCc2nn3c(Cn4nnc5ccccc54)nnc3s2)cc1 -0.165%
COc1ccc(OC)c(NC(=O)CCN2CCC(C)CC2)c1 -1.49%
COC(=O)c1c(-c2ccc(C)cc2)csc1N -0.205%
O=C(OC(C(=O)NC1CCCC1)c1ccc(F)cc1)c1ccno1 (stereo not given) 1.14%
CCOc1ccccc1NC(=O)CCc1ccc(C)o1 0.664%
Cc1c(C(=O)OCC(=O)N(CCC#N)c2ccccc2)oc2c1ccc1ccccc12 -1.38%
O=C1c2cccnc2C(Nc2ccc(S(=O)(=O)N3CCCCCC3)cc2)N1Cc1ccccc1 (stereo not given) -1.92%
Cc1cc(C)n(C(=O)c2ccc(S(=O)(=O)N3CCCC3)cc2)n1 0.192%
Cn1c(SCc2nc3ccccc3s2)nnc1-c1ccc2c(c1)OCO2 1.04%
COC(=O)[C@@H]1C[C@@]2(O)[C@H](O)[C@H](O)[C@H](O)C[C@H]2N1Cc1ccc(C(C)(C)C)cc1 0.112%
CC1=C(C(=O)OCc2ccccc2)C(c2ccco2)n2ncnc2N1 (stereo not given) 0.427%
CCOC(=O)N1CCC(NC(=O)C(C)n2c3ccccc3c3cnn(C)c(=O)c32)CC1 (stereo not given) -0.528%
C=CCNc1nnc(C)c2ccccc12 -0.8%
COc1cccc(N(CC(=O)Nc2cccc(F)c2)S(C)(=O)=O)c1 1.38%
Cc1cnc(CNc2ncncc2-c2ccccc2Cl)cn1 -0.849%
O=C(Cn1nc(C(F)(F)F)c2c1CCC2)NCc1ccc(F)cc1 2.4%
O=C1CC(N2CCN(C(c3ccccc3)c3ccccc3)CC2)C(=O)N1 (stereo not given) 0.264%
CCOC(=O)c1cccc(NC(=O)CCc2c(C)nc3ncnn3c2C)c1 -1.78%
C/C(=C\c1ccco1)C1Nc2cccc3cccc(c23)N1 -2.79%
Brc1ccc(OCCn2ccnc2)cc1 1.45%
O=C(Cl)c1ccccc1[N+](=O)[O-] 0.844%
CO/N=C\[C@@H](C)[C@H](OCc1ccccc1)C(C)C -2.08% [at 15.4 µM]
Cc1cccc(-c2cc(=O)c3cc(C)ccc3o2)c1 -3.67%
Cc1cnc(NC(=O)CSc2nnc(-c3ccc(Cl)cc3Cl)n2N)s1 1.12%
CCn1nnc(NC(=O)c2cc(Cl)c(OC)c(Cl)c2)n1 0.626%
O=C(CSc1nnc2scc(-c3ccc(F)cc3)n12)NCc1ccco1 -3.16%
O=C(CSc1nnc2ccccn12)c1ccccc1 -0.613%
CN(C)/C=N/c1cc(=O)n(C)c(=O)n1CC1CC1 0.302%
CCn1c(CSc2nncn2-c2ccc(OC)cc2)nc2cc(S(=O)(=O)N(C)C)ccc21 -0.0262%
Cc1ccc(C(=O)Nc2nnc(-c3ccncc3)s2)o1 -0.503%
CCCN(CCC)C(=O)C1c2ccccc2Oc2ccccc21 -2.75%
O=C(NCCc1ccco1)c1nn(Cc2ccccc2)c(=O)c2ccccc12 -1.11%
COC(=O)c1c(NC(=O)CSc2nncs2)sc2c1CCCCC2 -0.0838%
CCOC(=O)N1CCN(C(=O)c2nn(-c3ccc(C)cc3)c(=O)c3c2c2ccccc2n3C)CC1 0.678%
CCOC(=O)c1nnn(CC(=O)Nc2cccc(F)c2)c1C(=O)OCC -0.331%
CCC1=C(OC(=O)N(CC)CC)N2C(=O)OC(=NCC3CC3)[C@]2(C)[C@H]2C1=CC[C@H]1C(=O)N(CC(=O)OC)C(=O)[C@H]12 -1.92%
COc1ccc(C(=O)NCc2cn3ccccc3n2)cc1 0.842%
COc1cccc(-c2cc(NCCc3c[nH]c4ccc(OC)cc34)ncn2)c1 -0.197%
COCCNC(=O)CSc1nc2c(n1-c1ccccc1)CCCC2 0.0626%
COc1ccccc1N=C1SC(C)CN1C(=O)C1CCC1 (stereo not given) 1.07%
Cc1ccc2[nH]c3c(c2c1)CN(C(=O)CN1CCN(c2ccccc2)CC1)CC3 -1.58%
CC(NC(=O)c1cc(-c2ccccc2)on1)c1ccccc1 (stereo not given) -1.69%
O=S(=O)(c1cccs1)N1CCN(Cc2ccccc2)CC1 0.716%
CCCC(=O)Nc1nnc(CC(=O)OCC)s1 -0.653%
N#CC1=C(SCc2ccccc2)NC(=O)C(C#N)C12CCCC2 (stereo not given) 0.43%
Cc1cc(N(C)C)cc(C)[n+]1[O-] -0.606%
CC(C)(C)NC(=O)c1cc(NC(=O)c2ccco2)cc(NC(=O)c2ccco2)c1 0.733%
Cc1ccc2nc(NC(=O)C3CCN(S(=O)(=O)c4ccc5c(c4)oc(=O)n5C)CC3)sc2c1 0.323%
COC(=O)[C@@H]1C[C@@]2(O)[C@H](O)[C@H](O)[C@H](O)C[C@H]2N1Cc1ccc(C)s1 -0.918%
COC(=O)Nc1nc2ccc(Sc3ccccc3)cc2[nH]1
